Data published in PubChem BioAssay (Tox21).
Values without a mark were called inactive. Activity calls are given as the source filed them. Calls follow the shape of the dose curve; as a rule, active = well fitted curve in the direction sought with a large enough effect in the repeat runs; inconclusive = weak or mixed curves; inactive = flat fitted curve, though single readings scatter.

Experiment: qHTS assay to test for compound auto fluorescence at 535 nm (green) in HEK293 cell free culture (AID 720682)
Details: cell-free medium, green autofluorescence 485/535 nm, stronger effect = higher value; series mostly up to 91.3 µM; activity change: at the top concentration
In short: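 Using fluorescein as calibrant, autofluorescence was quantified at 485/535 nm in cell-free DMEM containing 10% FBS after pintool addition of compound or vehicle.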
% is scaled to controls: 0 for no effect and ±100 for the full control effect.

SMILES | activity change | outcome
C=C1CCC2CC1C2(C)C (centres undefined) | -0.0393% | 
CN1CCCC(CC2c3ccccc3Sc3ccccc32)C1 (centres undefined) | 0.123% [at 18.6 µM] | 
CC(C)c1nc(CN(C)C(=O)N[C@H](C(=O)N[C@@H](Cc2ccccc2)C[C@H](O)[C@H](Cc2ccccc2)NC(=O)OCc2cncs2)C(C)C)cs1 |  | inactive
CC(C)(c1ccccc1)c1ccccc1 | -0.174% | 
CN1CCCC(n2nc(Cc3ccc(Cl)cc3)c3ccccc3c2=O)CC1 (centres undefined) | 0.0803% [at 46 µM] | 
O=C(O)CCCCCCCCCCCBr | 0.0209% | 
CCCCN1CCCC1C(=O)Nc1c(C)cc(C)cc1C (centres undefined) | -0.0933% [at 46 µM] | 
Cc1ccccc1N=C(N)Nc1ccccc1C | -0.0105% | 
CCOc1ccccc1O[C@H](c1ccccc1)[C@H]1CNCCO1 | 0.02% [at 46 µM] | 
CCOC(=O)c1ccc(C#Cc2ccc3c(c2)C(C)(C)CCS3)nc1 | 0.0599% [at 46 µM] | 
C=C/C(C)=C/C/C=C(\C)CCC=C(C)C | -0.0021% | 
CCOC(=O)C1=C(C)NC(C)=C(C(=O)OC)C1c1cccc(Cl)c1Cl (centres undefined) | 0.0918% [at 46 µM] | 
Oc1cc2c(cc1O)[C@H]1c3ccc(O)c(O)c3OC[C@@]1(O)C2 | 5.92% [at 95.7 µM] | 
CN(C)CCC=C1c2ccccc2C=Cc2ccccc21 | -0.0779% [at 46 µM] | 
CN(C(=O)CN(CCO)CC(=O)N(C)C(C)(C)Cc1ccccc1)C(C)(C)Cc1ccccc1 | -0.0126% [at 18.6 µM] | 
CC(=O)c1ccc([N+](=O)[O-])cc1 | -0.128% | 
CCCCCCCCCCCCCCN(CCO)CCO | -0.0342% | 
COc1cc(C(=O)NC2CCN(C)CC2)ccc1Nc1ncc2c(n1)N(C1CCCC1)CC(F)(F)C(=O)N2C | -0.07% | 
CC1=C(Br)C(=O)C(Br)=C/C1=C(/c1ccccc1S(=O)(=O)O)c1cc(Br)c(O)c(Br)c1C | -0.749% | 

SMILES | activity change | outcome
COc1ccccc1NC(=O)c1cc2ccccc2cc1O | 0.172% | 
O=C(Nc1cccc2c(=O)cc(-c3nn[nH]n3)oc12)c1ccc(OCCCCc2ccccc2)cc1 | 0.0414% [at 46 µM] | 
O=C(O)c1cccc(-c2noc(-c3ccccc3F)n2)c1 | -0.0007% [at 46 µM] | 
O=C1c2ccccc2C(=O)N1CCc1noc(-c2ccc(CN3CCCCCC3)s2)n1 | 0.0078% | 
Oc1c(I)cc(I)c2cccnc12 | 0.0406% [at 46 µM] | 
CCCCC(CC)CN (centres undefined) | 0.0265% [at 95.7 µM] | 
OCCN1CCN(CCCN2c3ccccc3Sc3ccc(Cl)cc32)CC1 | -0.0092% [at 18.6 µM] | 
Cc1cc(=O)c2c(O)c3c(O)cc(=O)c4c3c3c(cc(O)c1c23)C(C)(C)C=4O | 3.9% [at 46 µM] | 
C[C@@H]1CC(=O)NN=C1c1ccc(NN=C(C#N)C#N)cc1 | 0.0749% [at 46 µM] | 
C[C@H]1c2cccc(O)c2C(O)=C2C(=O)[C@]3(O)C(O)=C(C(N)=O)C(=O)[C@@H](N(C)C)[C@@H]3[C@@H](O)[C@@H]21 | 0.0165% [at 46 µM] | 
NNC(=O)CP(=O)(c1ccccc1)c1ccccc1 | 0.0539% [at 46 µM] | 
CN(C)CCN1C(=O)c2ccccc2N(C)c2ccccc21 | -0.0387% [at 46 µM] | 
C[C@]1(Cn2ccnn2)[C@H](C(=O)O)N2C(=O)C[C@H]2S1(=O)=O | 0.0805% [at 46 µM] | 
c1ccc(C[n+]2cccc3ccccc32)cc1 | 0.143% | 
CC1CC(OC(=O)C(O)c2ccccc2)CC(C)(C)N1C (centres undefined) |  | inactive
COc1ccccc1N1CCN(CC(O)COc2cccc3ccccc23)CC1 (centres undefined) | 0.025% [at 46 µM] | 
CN1C(=O)OC(C)(C)C1=O |  | inactive
CC1=C(CC=O)C(C)(C)CCC1 | -0.121% | 

Experiment: qHTS assay to test for compound auto fluorescence at 590 nm (red) in HEK293 cell free culture (AID 720683)
Details: cell-free medium autofluorescence, Ex540/Em590 red; series mostly up to 91.3 µM; fluorescence, % of fluorescent control: at the top concentration
In short: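 Cell-free wells of DMEM with 10% FBS received compound, and intrinsic fluorescence was read at excitation/emission 540/590 nm. Values expressed as equivalence to Rose Bengal sodium.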

SMILES | fluorescence, % of fluorescent control | outcome
C=C1CCC2CC1C2(C)C (centres undefined) | 0.0735% | 
CN1CCCC(CC2c3ccccc3Sc3ccccc32)C1 (centres undefined) | 0.0507% [at 18.6 µM] | 
CC(C)c1nc(CN(C)C(=O)N[C@H](C(=O)N[C@@H](Cc2ccccc2)C[C@H](O)[C@H](Cc2ccccc2)NC(=O)OCc2cncs2)C(C)C)cs1 |  | inactive
CC(C)(c1ccccc1)c1ccccc1 | 0.0149% | 
CN1CCCC(n2nc(Cc3ccc(Cl)cc3)c3ccccc3c2=O)CC1 (centres undefined) | -0.324% [at 46 µM] | 
O=C(O)CCCCCCCCCCCBr | -0.754% | 
CCCCN1CCCC1C(=O)Nc1c(C)cc(C)cc1C (centres undefined) | 0.2% [at 46 µM] | 
Cc1ccccc1N=C(N)Nc1ccccc1C | -0.342% | 
CCOc1ccccc1O[C@H](c1ccccc1)[C@H]1CNCCO1 | 0.185% [at 46 µM] | 
CCOC(=O)c1ccc(C#Cc2ccc3c(c2)C(C)(C)CCS3)nc1 | 0.0125% [at 46 µM] | 
C=C/C(C)=C/C/C=C(\C)CCC=C(C)C | 0.184% | 
CCOC(=O)C1=C(C)NC(C)=C(C(=O)OC)C1c1cccc(Cl)c1Cl (centres undefined) | 0.138% [at 46 µM] | 
Oc1cc2c(cc1O)[C@H]1c3ccc(O)c(O)c3OC[C@@]1(O)C2 | 2.62% [at 95.7 µM] | 
CN(C)CCC=C1c2ccccc2C=Cc2ccccc21 | -0.406% [at 46 µM] | 
CN(C(=O)CN(CCO)CC(=O)N(C)C(C)(C)Cc1ccccc1)C(C)(C)Cc1ccccc1 | 0% [at 18.6 µM] | 
CC(=O)c1ccc([N+](=O)[O-])cc1 | 0.0311% | 
CCCCCCCCCCCCCCN(CCO)CCO | -0.479% | 
COc1cc(C(=O)NC2CCN(C)CC2)ccc1Nc1ncc2c(n1)N(C1CCCC1)CC(F)(F)C(=O)N2C | 0.0349% | 
CC1=C(Br)C(=O)C(Br)=C/C1=C(/c1ccccc1S(=O)(=O)O)c1cc(Br)c(O)c(Br)c1C | -0.0506% | 

SMILES | fluorescence, % of fluorescent control | outcome
COc1ccccc1NC(=O)c1cc2ccccc2cc1O | 0.0133% | 
O=C(Nc1cccc2c(=O)cc(-c3nn[nH]n3)oc12)c1ccc(OCCCCc2ccccc2)cc1 | -0.509% [at 46 µM] | 
O=C(O)c1cccc(-c2noc(-c3ccccc3F)n2)c1 | 0.401% [at 46 µM] | 
O=C1c2ccccc2C(=O)N1CCc1noc(-c2ccc(CN3CCCCCC3)s2)n1 | -0.361% | 
Oc1c(I)cc(I)c2cccnc12 | -0.0819% [at 46 µM] | 
CCCCC(CC)CN (centres undefined) | -0.051% [at 95.7 µM] | 
OCCN1CCN(CCCN2c3ccccc3Sc3ccc(Cl)cc32)CC1 | 0.0511% [at 18.6 µM] | 
Cc1cc(=O)c2c(O)c3c(O)cc(=O)c4c3c3c(cc(O)c1c23)C(C)(C)C=4O | 2.5% [at 46 µM] | 
C[C@@H]1CC(=O)NN=C1c1ccc(NN=C(C#N)C#N)cc1 | 0.447% [at 46 µM] | 
C[C@H]1c2cccc(O)c2C(O)=C2C(=O)[C@]3(O)C(O)=C(C(N)=O)C(=O)[C@@H](N(C)C)[C@@H]3[C@@H](O)[C@@H]21 | -0.0759% [at 46 µM] | 
NNC(=O)CP(=O)(c1ccccc1)c1ccccc1 | -0.0068% [at 46 µM] | 
CN(C)CCN1C(=O)c2ccccc2N(C)c2ccccc21 | 0.433% [at 46 µM] | 
C[C@]1(Cn2ccnn2)[C@H](C(=O)O)N2C(=O)C[C@H]2S1(=O)=O | 0.117% [at 46 µM] | 
c1ccc(C[n+]2cccc3ccccc32)cc1 | -0.148% | 
CC1CC(OC(=O)C(O)c2ccccc2)CC(C)(C)N1C (centres undefined) |  | inactive
COc1ccccc1N1CCN(CC(O)COc2cccc3ccccc23)CC1 (centres undefined) | 0.0342% [at 46 µM] | 
CN1C(=O)OC(C)(C)C1=O |  | inactive
CC1=C(CC=O)C(C)(C)CCC1 | -0.0149% | 
